# Measured potencies and affinities stand elsewhere.
# Tests used:
# [1] = tested on: Klebsiella pneumoniae; conditions: Concentration 32 ug.mL-1;; ASSAY_TEST Inhibition of Bacterial Growth; detection method Absorption (OD600); MEDIA CAMHB; plate type 384well; NBS; CORNING #3640; time 18 hr
# [2] = tested on: Candida albicans; conditions: Concentration 32 ug.mL-1; ASSAY_TEST Inhibition of Fungal Growth; detection method Absorption (OD530)
# [3] = tested on: Cryptococcus neoformans; conditions: Concentration 32 ug.mL-1; ASSAY_TEST Inhibition of Fungal Growth; detection method Resazurin; Absorption (OD600-OD570); plate type 384well; NBS; CORNING #3640
Structure (SMILES),Inhibition [1],Inhibition [2],Inhibition [3]
O=S(=O)(c1ccc2nncn2c1)N(Cc1ccccc1F)c1ccc2c(c1)OCCO2,4.19%,7.13%,-6.58%
O=C(Cn1nc2c(Sc3ccccc3)nccn2c1=O)Nc1cccc(Cl)c1F,13.46%,0.76%,-9.38%
CCc1ccc(N(Cc2ccccc2)S(=O)(=O)c2cccn3c(C)nnc23)cc1,5.96%,-1.36%,-9.98%
COc1ccc(-c2cc3c4nn(CC(=O)Nc5ccc(OC)c(OC)c5)c(=O)n4ccn3n2)cc1,11.9%,-0.77%,-19.32%
CCCCn1c(=O)c2sccc2n2c(CCC(=O)Nc3ccc(OC(F)(F)F)cc3)nnc12,7.36%,-0.1%,-18.58%
Cc1cc(Nc2ccc(F)cc2)nc2nn(Cc3cccc(C#N)c3)c(=O)n12,10.49%,2.04%,-10.7%
C=Cc1ccc(CN(c2ccc3c(c2)OCO3)S(=O)(=O)c2ccc3nncn3c2)cc1,11.26%,1.71%,-6.68%
Cc1nnc2ccc(S(=O)(=O)N(Cc3ccc(Cl)cc3)c3cccc(F)c3)cn12,9.13%,3.61%,-11.42%
CCc1ccccc1NC(=O)Cn1nc2cc(C)nc(Nc3ccc(F)cc3)n2c1=O,9.33%,29.91%,-17.34%
O=C(Cn1nc2c3cc(-c4ccccc4)nn3ccn2c1=O)N1CCN(c2ccccc2F)CC1,9.85%,1.75%,-28.45%
COc1ccc(NC(=O)Cn2nc3ccc(SC(C)C)nn3c2=O)cc1OC,9.91%,1.32%,-1.1%
O=C(CSc1nc2ccccc2n2c(-c3ccccc3)nnc12)Nc1ccc(Br)cc1,12.64%,10.16%,-26.76%
Cc1ccc(N(Cc2ccccc2F)S(=O)(=O)c2ccc3nncn3c2)cc1,-0.06%,0.13%,-11.13%
COc1ccc(NC(=O)Cn2nc3ccc(SC4CCCCC4)nn3c2=O)c(OC)c1,4.32%,-0.43%,-25.29%
CCCCOc1ccc(-c2cc3c4nnc(SCC(=O)NCc5ccc(OC)cc5)n4ccn3n2)cc1,6.37%,17.75%,-16.44%
CCC(Sc1nnc2c(=O)n(-c3cccc(OC)c3)ccn12)C(=O)Nc1ccccc1C (stereo not given),4.33%,0.82%,-7.71%
COc1cccc(NC(=O)Cn2nc3c(N4CCCC4)nccn3c2=O)c1,8.57%,2.47%,-12.87%
Cc1ccc(C)c(NC(=O)Cn2nc3c(Sc4ccccc4)nccn3c2=O)c1,3.53%,1.24%,-8.99%
COc1ccc(-c2cc3c4nnc(SCC(=O)Nc5ccc(C)cc5Cl)n4ccn3n2)cc1,11.06%,0.54%,-30.51%
CCCc1nnc2c(=O)n(CC(=O)Nc3ccc(Br)cc3F)c3ccccc3n12,-10.52%,6.6%,-24.08%
CC1CCN(C(=O)Cn2nc3n(Cc4ccco4)c(=O)c4sccc4n3c2=O)CC1,6.19%,0.21%,-13.38%
CCOc1ccc(-n2ccn3c(SCC(=O)Nc4cc(F)ccc4F)nnc3c2=O)cc1,6.4%,2.5%,-1.21%
Cc1ccc(Oc2nccn3c(=O)n(CC(=O)NCc4ccccc4Cl)nc23)cc1,6.19%,1.69%,-7.33%
Cc1nnc2c(=O)n(CC(=O)Nc3ccc(F)cc3)c3ccccc3n12,10.46%,0.41%,-6.03%
Cc1ccc(-c2ccc3nn(CC(=O)Nc4ccccc4)c(=O)n3n2)cc1C,3.8%,-1.46%,-10.8%
COc1ccc(-c2cc3c4nnc(SCC(=O)NCc5cccc(OC)c5OC)n4ccn3n2)cc1,6.86%,0.88%,-15.85%
Cc1ccccc1Cn1nc2c(=O)n(-c3ccc(Br)cc3)ccn2c1=O,14.05%,0.14%,-2.03%
CSc1cccc(NC(=O)Cn2nc3c(Sc4cccc(F)c4)nccn3c2=O)c1,0.95%,3.02%,-2.39%
Cc1cccc(NC(=O)Cn2nc3ccc(-c4ccc(Cl)cc4)nn3c2=O)c1C,8.72%,0.72%,-12.84%
Cc1ccc(C)c(-c2cc3c4nnc(SCC(=O)Nc5cccc(Br)c5)n4ccn3n2)c1,-2.64%,49.44%,-19.95%

# — ChEMBL document CHEMBL4513146, “CO-ADD screening of Karazin Kharkiv National University (Ukraine) compounds”
